# In PubChem BioAssay AID372 (MTDP, 2006):
# In all, about 100,000 compounds went through this assay and about 770 (0.77%) were called active. What follows is part of a selection rich in actives, with near analogues and random picks from the rest. A number with no mark means an inactive call. Rule as the data show it: active = inhibition above about 50%; inactive = the rest.
# Target: Gag-Pol polyprotein (Human immunodeficiency virus type 1 group M subtype B (isolate HXB2)) (UniProt P04585)
# Test: RNase H inhibition, HIV 1 Gag Pol polyprotein, FRET biochemical assay, screening (AID 372)
# Conditions: HIV-1 RT RNase H, FRET RNA/DNA substrate fluorescence; at 10 µM; stronger effect = higher value
row,SMILES,inhibition
1,Cc1ccc(-c2nc3ccccc3o2)cc1NC(=O)COc1ccccc1,8%
2,O=C(COc1ccc(Br)cc1Cl)NCCc1ccccc1,16%
3,Cc1ccc(Cl)cc1NC(=O)C(=O)NN=C1CCN(C)CC1,0%
4,Cc1ccc(S(=O)(=O)Oc2ccc(/C=C3\SC(=S)NC3=O)cc2)cc1[N+](=O)[O-],57% (active)
5,O=c1oc2ccc3ccccc3c2cc1-c1nnc(NCc2ccc(F)cc2)s1,60% (active)
6,CCOC(=O)C1=C(C)N=c2s/c(=C\c3ccc(OC)c(Br)c3)c(=O)n2C1c1ccccc1Cl (stereo unspecified),29%
7,Cc1cc(C)c2oc(-c3ccc(C)c(NC(=S)NC(=O)c4cccc(F)c4)c3)nc2c1,0%
8,O=C1OC(c2ccccc2)=C/C1=C/c1ccc([N+](=O)[O-])cc1,2%
9,O=C(N/N=C/c1ccc(O)c(O)c1)c1ccc([N+](=O)[O-])cc1,51% (active)
10,COc1ccc(NC(=O)CSc2nc3ccc(N4C(=O)c5ccccc5C4=O)cc3s2)cc1,56% (active)
11,COC(=O)c1c(N)sc(C(=O)Nc2ccc(C)cc2)c1C,0%
12,O=C(Nc1nnc(CSCc2ccccc2)s1)Nc1ccc(Cl)cc1Cl,39%
13,Cc1sc2nc(-c3ccc(Br)cc3)[nH]c(=O)c2c1C,8%
14,Cc1cc2nn(-c3ccc(Cl)cc3)nc2cc1NC(=O)c1ccccc1C,36%
15,CS(=O)(=O)N(Cc1ccc(Cl)cc1)c1ccc(C(=O)N2CCCC2)cc1,57% (active)
16,CCOC(=O)c1c(C)[nH]c(/C=C(/C#N)C(N)=NCc2ccccc2)c1O,11%

row,SMILES,inhibition
1,CC(C)C(=O)NS(=O)(=O)c1ccc(N)cc1,5%
2,O=C1NC(=S)S/C1=C/c1cc(Br)ccc1O,24%
3,CCc1ccc2oc(-c3ccc(NC(=S)NC(=O)c4ccc(OC)c([N+](=O)[O-])c4)cc3)nc2c1,19%
4,CN(c1ccc(C(=O)Nc2cc(Cl)cc(Cl)c2)cc1)S(=O)(=O)c1ccccc1,8%
5,COc1ccc(/C=C2\SC(=S)N(CCC(=O)OC3CCCCC3)C2=O)cc1,4%
6,CCOC(=O)c1c(NC(=O)COc2ccc(Cl)cc2)sc2c1CCN(C(=O)OCC)C2,38%
7,NC(=O)C1CCN(C2CC(=O)N(c3ccc(Cl)cc3)C2=O)CC1 (stereo unspecified),12%
8,FC(F)(F)Oc1ccc(N=Cc2ccc(Br)s2)cc1,8%
9,C[n+]1cccc(C(=O)NCCOC(=O)c2ccc(F)cc2)c1,0%
10,O=C(Nc1ccc(F)c(Cl)c1)c1ccncc1,7%
11,Cc1cc(/C=C2/SC(=S)NC2=O)c(C)n1-c1ccccc1,19%
12,Cc1nc(SCC(=O)c2ccc(O)c(O)c2)n[nH]1,42%
13,Nc1ncc(Cc2ccc(F)cc2)s1,6%
14,NS(=O)(=O)c1ccc(CNC2CC(=O)N(CCc3ccccc3)C2=O)cc1 (stereo unspecified),9%
15,CC(=O)Nc1cc(C(N)=O)c(Cl)cc1Cl,1%
